Common to all, as to assay: NCI-60 one-dose screen, 48 h (100 = growth as untreated, 0 = no growth, -100 = all killed)
Common to all, as to details: 10 µM unless noted

In test [1] the test system is NCI-H23 lung.
Test [2] deals with NCI-H226 lung.
In test [3] the test system is NCI-H322M lung.
For test [4], the system named is HOP-62 NSCLC.
In test [5] the test system is NCI-H460 lung.
For test [6], the system named is HOP-92 NSCLC.
Test [7] deals with NCI-H522 lung.
Test [8] concerns A549/ATCC NSCLC.
Test [9] relates to 786-0 renal.
Test [10] concerns COLO 205 colon.

Compounds without any hit were thinned out: in the full panel of roughly 83,000, 20% have a hit.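 The endpoint reported here, percent growth, reads 100 for growth as untreated, 0 for no net growth and -100 for all cells dead.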 Values without a mark were called inactive. The source made the active and inactive calls. How the source made its calls: active means growth percent below 10; inactive means the rest.

For the compound `O=S(=O)(NCCCNc1nccc(-c2c(-c3cccc(F)c3)nc3sccn23)n1)c1cccc(F)c1`, the growth in test [1] was 38.8%; in test [2], 23.2%; in test [3], 79.9%; in test [4], 61.3%; in [5], 58.3%; in [6] it was 74.8%. Moreover, the growth is 21.9% in test [7], 49.3% in [8], 66.3% in test [9] and 23.4% in test [10].
As for `Cc1c2cc[nH]c(=O)c2c(C)c2c1[nH]c1cc(OCCN3CCN(C)CC3)ccc12`, the growth is -18.1% (active) in [1]; 2.73% (active) in test [2]; 7.9% (active) in [3]; -16.9% (active) in test [4]; -20.5% (active) in [5]; 18.8% in test [6]. For the same compound, the growth in test [7] was -23.9% (active); in [8] it was -21.4% (active); in [9], 20.9%; in [10], -10.1% (active).
As to `O=C(O)c1ccc(NCc2cn(-c3ccc(C(F)(F)F)cc3)nc2-c2ccc(C(=O)O)cc2)cc1`, the growth is 107% in test [1]; 111% in test [2]; 106% in [3]; 101% in [4]; 103% in [5]; -7.09% (active) in test [6]. Further, the growth in [7] is 93.1%; in [8] it was 106%; in test [9] it was 105%; in [10] it was 119%.
Turning to `N#CC1=C(/N=C/c2ccccc2)Oc2c(ccc3ccccc23)C1c1ccc([N+](=O)[O-])cc1` (stereo not given), the growth in test [1] is 80.2%; in test [2], 65.3%; in test [3], 93.8%; in test [4], 89.1%; in test [5], 95.2%; in [6] it was 88.5%. Besides, the growth in [7] was 86.2%; in [8] it was 101%; in test [9], 102%; in test [10], 109%.
Turning to `COc1cc(NCCCCCNC(C)(C)C)c2ncccc2c1`, the growth is 93.1% in [1]; 86.5% in test [2]; 93.3% in test [3]; 92.7% in [4]; 111% in [5]; 79.4% in test [6]. The growth in test [7] was 67.8%; in [8] it was 88.1%; in test [9], 95.6%; in [10], 110%.
With `O=C1c2cccc3c(-c4ccc5c(c4)ncn5C4CCCCC4)ccc(c23)C(=O)N1CCO`, the growth in [1] was 78.6%; in test [2] it was 77%; in test [3], 91.8%; in test [4], 81.9%; in test [5] it was 94.1%; in test [6], 51.1%. Besides, the growth is 73.7% in test [7], 95.6% in test [8], 95.4% in test [9] and 108% in test [10].
Take `O=C(Cn1c[n+](CC(=O)c2ccc(-c3ccccc3)cc2)c2ccccc21)Nc1cccc2cccnc12`: the growth in [1] is 23.8%; in test [2], 50.4%; in test [3], 77.2%; in test [4], 43.2%; in [5], 28.7%; in [6] it was -4.57% (active). The growth in [7] is 2.6% (active); in [8], 59.9%; in test [9], 44.4%; in test [10] it was -61.8% (active).
`COC(=O)/C=C1\S/C(=N\NC(=O)c2cc3ccc2/C=C\c2ccc(cc2)/C=C\3)N(c2ccccc2)C1=O`: the growth in [1] is 40.4%; in [2] it was 73.8%; in [3], 68.5%; in test [4], 3% (active); in [5] it was 60.7%; in test [6], 75.3%. Besides, the growth in test [7] was 41.5%; in [8], 69.1%; in test [9] it was -0.285% (active); in [10], 47.7%.
For `COc1cc2nc(-c3ccc(Cl)cc3)cc(OCCCN3CCCC3)c2cc1OC`, the growth in test [1] is 62.8%; in test [2], -13.5% (active); in test [3], 58.5%; in test [4], 45.3%; in test [5] it was 25.2%; in test [6], 25%. In addition, the growth in test [7] was 38.1%; in [8] it was 41.5%; in [9] it was 67.4%; in test [10] it was 21.5%.
Take `COc1ccc(C(C)=O)c(OC)c1`: the growth in test [1] is 105%; in [2], 95.1%; in test [3] it was 124%; in [4] it was 103%; in [5] it was 115%; in [6], 75.5%. The growth in [7] is 89.9%; in test [8], 105%; in test [9], 103%; in test [10], 113%.
Regarding `C=C(C)[C@@H]1CC[C@]2(C(=O)N3CCN(C)CC3)CC[C@]3(C)[C@H](CC[C@@H]4[C@@]5(C)C/C(=C/c6ccncc6)C(=O)C(C)(C)[C@@H]5CC[C@]43C)[C@@H]12`, the growth in test [1] is 74.4%; in test [2], 61.9%; in [3] it was 85.4%; in test [4], 85.1%; in test [5], 37.2%; in test [6], 39.7%. The growth in [7] is 47.6%; in test [8] it was 40.4%; in [9] it was 65%; in [10] it was 53.7%.
`COc1cc2nc(-c3ccc(C(F)(F)F)cc3)cc(OCCN3CCCCC3)c2cc1OC`: the growth was 84.7% in [1]; 73.2% in test [2]; 73.1% in test [3]; 69.7% in test [4]; 46.3% in test [5]; 68.2% in [6]. The growth was 91.2% in [7], 81% in [8], 78.7% in [9] and 27.4% in test [10].
For `COc1cc(/C(C)=C(\c2ccc(Cl)cc2)c2ccc(OCCN3CCCC3)cc2)ccc1F`, the growth in [1] was 67.4%; in [2], 87.8%; in test [3], 71%; in [4], 87.2%; in test [5] it was 6.04% (active); in [6], 52.4%. The growth in [7] is 80%; in [8], 57.1%; in test [9] it was 71.4%; in test [10] it was 16.3%.
As to `CCCNC(=O)Oc1ccc(/C(=C(\C)c2ccccc2)c2ccc(OCCCN(C)C)cc2)cc1`, the growth in test [1] was 75.6%; in [2], 102%; in test [3], 81.2%; in test [4], 78.3%; in [5], 75.1%; in test [6] it was 68.2%. In addition, the growth was 79.6% in [7], 70% in [8], 58.6% in test [9] and 52.8% in [10].
In the case of `COc1ccccc1/C(C)=N/NC(=O)CSc1nc2ccccc2c(=O)n1Cc1ccc(S(N)(=O)=O)cc1`, the growth in [1] is 96.7%; in test [2], 95.5%; in test [3], 90%; in test [4], 93.5%; in test [5] it was 100%; in test [6] it was 105%. Further, the growth is 82.1% in test [7], 95.2% in test [8], 97.3% in [9] and 119% in test [10].
As to `COC(=O)/C=C1\S/C(=N\NC(=O)c2cc3ccc2/C=C\c2ccc(cc2)/C=C\3)N(Cc2ccccc2)C1=O`, the growth in [1] was 77.4%; in test [2], 64.8%; in test [3] it was 93.3%; in test [4], 77.2%; in test [5] it was 93.7%; in test [6], 75.5%. Moreover, the growth in [7] is 15.9%; in test [8], 77%; in test [9], 49.6%; in [10] it was 72.7%.
Consider `CCc1ccc(-c2cn3ccnc3c(-c3ccc4ncn(Cc5ccccc5)c4c3)n2)cc1`, for which the growth is 77% in test [1]; 98.5% in [2]; 99.1% in test [3]; 82.1% in [4]; 58% in [5]; 63.9% in test [6]. Moreover, the growth in test [7] is 54.1%; in test [8] it was 54.6%; in test [9], 61.9%; in [10] it was 65.8%.
With `N=C(N)c1ccc(OCCCCCCCCCCOc2ccc(C(=N)N)cc2)cc1`, the growth in [1] is -69.5% (active); in test [2], -71.7% (active); in test [3], -99% (active); in test [4] it was -76.6% (active); in test [5], -88.6% (active); in [6] it was -86.1% (active). For the same compound, the growth is -75.8% (active) in test [7], -85.4% (active) in [8], -89.8% (active) in [9] and -61.6% (active) in test [10].
On to `Cc1ccccc1NS(=O)(=O)c1cccc(C(=O)Nc2ccc(Br)cc2)c1`, for which the growth in [1] is 18.5% [25 µM]; in [2], 29.1% [25 µM]; in test [3], 64.2% [25 µM]; in test [4], 80.7% [25 µM]; in test [5] it was 35.8% [25 µM]; in test [6], 21.1% [25 µM]. In addition, the growth was 39.6% [25 µM] in [7], 38.1% [25 µM] in [8], 53.6% [25 µM] in test [9] and 52.4% [25 µM] in test [10].
With `O=S(=O)(NCCNc1nccc(-c2c(-c3cccc(F)c3)nc3sccn23)n1)c1ccc(Cl)cc1`, the growth in test [1] was 74.9%; in test [2], 49.3%; in test [3], 65.5%; in [4], 82.6%; in [5], 30.1%; in test [6], 76.6%. Also, the growth in test [7] is 68.2%; in [8] it was 32.1%; in test [9], 51.3%; in test [10] it was 40%.
As for `O=C(CCN1CCCC1)Nc1ccc2c(NCCCCc3ccccc3)c3ccccc3nc2c1`, the growth in [1] was -57.9% (active); in test [2], 63.1%; in test [3], -24.8% (active); in [4], -46.6% (active); in test [5], -69% (active); in test [6], -2.02% (active). Besides, the growth is -38.7% (active) in test [7], -45.5% (active) in test [8], 15% in [9] and -47.1% (active) in test [10].
As for `O=C(Nc1ccc(F)cc1)Nc1ccc(NC(=O)c2cc(Cl)nc3ccccc23)cc1`, the growth in test [1] is 69.2%; in test [2] it was 52.8%; in [3] it was 59.6%; in [4] it was 22.4%; in test [5], 18.5%; in [6], 23.5%. Moreover, the growth was 61.7% in [7], 79.8% in test [8], 98.4% in test [9] and 53.5% in [10].
On to `CC(=O)c1ccc(NS(=O)(=O)c2cccc(C(=O)Nc3ccc(Br)cc3)c2)cc1`, for which the growth in [1] is 36.4% [25 µM]; in test [2], 43% [25 µM]; in test [3] it was 89% [25 µM]; in test [4], 82% [25 µM]; in [5] it was 75.7% [25 µM]; in test [6], 47.7% [25 µM]. Moreover, the growth was 46.4% [25 µM] in test [7], 61.9% [25 µM] in test [8], 58.7% [25 µM] in test [9] and 77.7% [25 µM] in test [10].
Turning to `COc1ccc(-c2nc(S(=O)(=O)c3ccccc3)c(S(=O)CC(=O)N3CCC(C)CC3)o2)cc1` (stereo not given), the growth in test [1] is 54.1%; in test [2], 80.3%; in test [3], 73.2%; in [4], 76.6%; in test [5], 80.4%; in test [6], -22.6% (active). The growth is -86.6% (active) in [7], 77.4% in test [8], 10.3% in [9] and 48.7% in test [10].
`COc1cccc(-c2nc3occn3c2-c2ccnc(NCCNS(=O)(=O)c3cccc4ccccc34)n2)c1`: the growth in [1] is 103%; in test [2], 99.6%; in [3] it was 104%; in test [4] it was 103%; in test [5], 101%; in test [6], 122%. The growth in test [7] was 102%; in test [8] it was 105%; in [9], 97.8%; in [10], 96%.
Consider `CCOc1ccc(Nc2nc(-c3ccc4c(c3)NC(=O)CO4)cs2)cc1`, for which the growth in test [1] was 45.7%; in test [2], 46.9%; in [3], 84.8%; in test [4], 95.9%; in [5], 40.7%; in test [6], 87.3%. Besides, the growth in test [7] is 14.6%; in test [8], 71.7%; in [9], 71.1%; in [10] it was 88.5%.

Source of the values: PubChem BioAssay (NCI).
